Source: PubChem
Rows were chosen to be rich in hits. Some 31% of all compounds tested hit in one or more screens of this group.
CYP2C9 act – activators of human CYP2C9; activation factor at 5 µM; 96,000 compounds, 1.4% hits; recombinant CYP2C9, luciferin-H conversion, luminescence; active compounds read high; factor 1 = untreated enzyme, 0 = blocked; P11712;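 active means activation factor of 2 or more for CYP2C9 at a 5 µM dose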;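 further: 0 = sulfaphenazole-blocked wells and 1 = vehicle-only wells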
CYP2C9 inhib – blocks human cytochrome P450 2C9; P11712; CYP2C9 Supersomes, luciferin-H conversion, luminescence; inhibition, % at 5 µM; 96,000 compounds, 20% hits;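 active means blocking of liver enzyme CYP2C9 beyond about 50% at 5 µM, limit read from the data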
CYP2C19 inhib – inhibitors of human CYP2C19; 96,000 compounds, 21% hits; P33261; CYP2C19 Supersomes, luciferin-H EGE luminescence, 30 min; inhibition, % at 5 µM;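 active means CYP2C19 inhibition above a set limit at 5 µM in the primary screen, cut at about 50% in these data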;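 further: plate controls were negative control wells for no effect and 2.5 mM tranylcypromine positive control for full effect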
Target sequence (P33261 whole entry, looked up): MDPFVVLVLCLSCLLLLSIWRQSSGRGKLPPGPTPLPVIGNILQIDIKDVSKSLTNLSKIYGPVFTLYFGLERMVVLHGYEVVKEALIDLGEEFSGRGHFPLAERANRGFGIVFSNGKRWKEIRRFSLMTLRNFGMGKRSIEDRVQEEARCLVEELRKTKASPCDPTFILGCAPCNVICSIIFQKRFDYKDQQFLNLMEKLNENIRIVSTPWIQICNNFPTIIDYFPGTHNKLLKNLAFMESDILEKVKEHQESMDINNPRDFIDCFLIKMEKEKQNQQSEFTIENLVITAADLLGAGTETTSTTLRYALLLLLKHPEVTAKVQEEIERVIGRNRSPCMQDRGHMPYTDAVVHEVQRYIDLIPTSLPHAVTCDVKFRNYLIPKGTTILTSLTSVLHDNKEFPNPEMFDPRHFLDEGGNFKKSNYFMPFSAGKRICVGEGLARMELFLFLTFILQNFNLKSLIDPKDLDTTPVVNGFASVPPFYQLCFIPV
PLAP activator – activators of human placental alkaline phosphatase | P05187 | purified PLAP enzyme, luminescent substrate read-out; active compounds read high | activation fold at 20 µM | 96,000 compounds, 1.2% hits | AID 696; in the data active means activation fold above about 2
CYP2C19 activ – activators of human cytochrome P450 2C19 | AID 1025 | 96,000 tested, under 10 active | activation factor at 5 µM | recombinant CYP2C19, luciferin-H EGE luminescence; active compounds read high; 0 = fully inhibited enzyme, 1 = untreated enzyme | P33261;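 active means activation factor of at least 2 at 5 µM in the primary screen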;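 further: 0 = wells with 2.5 mM tranylcypromine and 1 = vehicle-only wells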
Numbers without * were called inactive.

SMILES	CYP2C9 act	CYP2C9 inhib	CYP2C19 inhib	PLAP activator	CYP2C19 activ
CCOC(=O)N1CCN(Cc2nc3c(c(=O)n(C)c(=O)n3C)n2CCCc2ccccc2)CC1	0.3	70*	35	1.3	0.7
FC(F)(F)c1cc(-c2ccco2)nc(NCc2cccnc2)n1	0.3	66*	85*	1.2	0.2
CC(C)c1[nH]c(=O)c(C#N)c2c1COC(C)(C)C2	1.1	-6	17	1	0.8
O=C(NCCC1=CCCCC1)c1ccc(Cl)c(S(=O)(=O)Nc2ccccc2)c1	0.3	69*	40	1.4	0.6
COc1ccc(CN(C)c2ncnc(N)n2)cc1	0.9	11	78*	0.9	0.2
COc1ccccc1NS(=O)(=O)c1ccc(C)c(C(=O)NCC2CCCO2)c1 (stereo not given)	1.6	-58	42	1	0.6
O=C(c1cccs1)N1CCN(Cc2ccncc2)CC1	0.3	74*	88*	1.1	0.1
COc1ccc(N=CC2=C(O)CC(C)(C)CC2=O)cc1	0.7	25	21	1	0.8
CCn1nnnc1SCC(=O)c1cccc(OC)c1	0.6	42	76*	1.2	0.2
COC(=O)c1ccc2c(c1)C(C)(C)C(/C=C/c1ccc(O)cc1)=[N+]2C	0	99*	95*	0.2	0.1
COc1cc(CNc2ccc3[nH]c(=O)[nH]c3c2)cc(Br)c1OCC(=O)NC(C)(C)C	0.8	24	51*	1.5	0.5
COc1cccc(C(=O)Nc2ccccc2)c1	1	-2	31	1.1	0.7
Cc1c(S(=O)(=O)Nc2ccc3c(c2)OCCO3)c(=O)n(C)c(=O)n1C	0.9	10	23	0.9	0.8
COc1ccc2ccccc2c1/C=N/O	1.1	-6	0	0.9	1
Cc1ccc(C)c(S(=O)(=O)Nc2ccc(S(=O)(=O)Nc3onc(C)c3C)cc2)c1	0.3	71*	14	1.1	0.9
CS(=O)(=O)c1cnc(-c2ccccc2)nc1Oc1ccc(Cl)cc1	0.9	14	32	1.3	0.7
CC(C)OC(=O)c1c(NC(=O)c2cnn3c2NC(c2ccccc2)CC3C(F)(F)F)sc2c1CCCC2 (stereo not given)	0.8	23	-1	1.3	1
Cc1ccc(-c2nnn(CC(=O)Nc3ccc4nn(-c5ccccc5)nc4c3)n2)o1	1	4	3	0.8	1
O=C(CSc1nc(-c2ccccc2)c(-c2ccccc2)[nH]1)NCc1ccco1	0.5	50*	37	1	0.6
COc1ccc(Cl)cc1NC(=O)Cn1cccc1	2.8*	-178	36	1.1	0.6
O=C(Cn1cc2c(n1)CCCC2)NCC1CCCO1 (stereo not given)	1.4	-41	31	1	0.7
CCC(C)c1ccccc1NC(=O)C1CCCO1 (stereo not given)	0.9	8	5	1	0.9
CN1C(=O)c2cccc(NCCCN3C(=O)c4ccccc4C3=O)c2C1=O	0.7	28	27	1.1	0.7
COc1ccc(-c2noc(C3CCCN(S(=O)(=O)c4cccc(Cl)c4C)C3)n2)cc1OC (stereo not given)	0.2	85*	91*	1.6	0.1
O=C1c2ccccc2C(=O)N1n1c(=O)[nH]c2ccccc2c1=O	0.9	6	6	1	0.9
SMILES	CYP2C9 act	CYP2C9 inhib	CYP2C19 inhib	PLAP activator	CYP2C19 activ
O=C1C2CC=CCC2C(=O)N1c1ncn[nH]1 (stereo not given)	1	1	-1	2.6*	1
CC(C)CCC(CCN1CCOCC1)c1ccc2c(c1)OCO2 (stereo not given)	0.5	51*	95*	1.4	0
O=C(CSc1nnnn1C1CCCC1)NCc1ccccc1	0.8	16	48	1.1	0.5
Cc1ccc(CSc2nc3c(c(N(C)C)n2)CCCC3)cc1	0.4	56*	93*	1	0.1
COC(=O)/C=c1/sc2nc3ccccc3n2c1=O	0.7	27	6	0.9	0.9
O=C(O)CSc1nnc(CNc2ccccc2Cl)n1-c1ccccc1	1.2	-16	-8	1.4	1.1
COc1ccc(-c2noc(CSc3nnc(CCc4ccccc4)n3-c3ccccc3)n2)cc1OC	0.2	80*	99*	1.8	0
Cc1ccsc1/C=N/NC(=O)c1sccc1C	0.9	9	10	0.9	0.9
COc1ccc(OC)c(S(=O)(=O)N(C)CC(=O)N2CCc3ccccc3C2)c1	0.2	80*	68*	1.3	0.3
Cc1noc(C)c1COc1ccc(C(=O)OCc2nnc(-c3ccc(Cl)cc3)o2)cc1	0	95*	79*	1.3	0.2
CC(=O)c1c(C(C)=O)c(C)n(NC(=O)c2cccnc2)c1C	0.9	7	-3	1.1	1
COc1ccc(N2CC(C(=O)Nc3ccc4c(c3)OCO4)CC2=O)cc1 (stereo not given)	0.9	13	-12	0.9	1.1
CCOC(=O)c1oc2cc(O)ccc2c(=O)c1-c1ccccc1OC	0.7	28	6	1.2	0.9
Cc1cc(-c2ccccc2)nc(N(C)NC(=O)c2ccc(Cl)cc2)c1S(C)(=O)=O	0.6	40	2	1.1	1
O=C(CN1C2=NCCN2c2ccccc21)c1ccco1	1.1	-7	-7	0.9	1.1
CC(=O)Nc1cccc(C(=O)N2CCN(Cc3ccccc3)CC2)c1	0.9	13	96*	1	0
CCOc1ccc(C(=O)N2CCN(Cc3ccccc3)CC2)cc1	1	4	12	1.2	0.9
COc1ccc(OC)c(CN2CCN(C(=O)c3cccs3)CC2)c1	0.3	70*	91*	1.5	0.1
Cc1ccccc1C(=O)NNC(=O)c1ccc(F)cc1	1.1	-14	62*	1	0.4
CC(C)NC(=O)/C(=N\O)c1ccccc1	1	-2	-9	0.9	1.1
O=C(NCc1ccccc1)c1cccc(OCC(=O)N2CCN(C(=O)c3ccco3)CC2)c1	0.8	19	18	1.1	0.8
O=C(C1CCCCN1S(=O)(=O)c1ccccc1)N1CCN(Cc2ccccc2)CC1 (stereo not given)	1.1	-11	62*	1.7	0.4
CCN1C(=O)/C(=C/N2CC(C)CC(C)C2)SC1=S (stereo not given)	0.9	14	32	0.9	0.7
c1csc(C2Nc3cccc4cccc(c34)N2)c1	0.9	12	43	0.8	0.6
Clc1ccc(OCc2nnc3n2N=C(c2ccc4c(c2)OCCO4)CS3)c(Cl)c1	0	97*	74*	0.8	0.3
Brc1ccc(-c2nc(N/N=C/c3cccnc3)c3ccccc3n2)cc1	0.4	64*	43	1.7	0.6
O=C(CSc1nc(-c2ccccc2)c(-c2ccccc2)[nH]1)NCCN1C(=O)CSC1=O	0.7	34	63*	1.5	0.4
O=C(CN1C(=O)CC(c2ccccc2)=Nc2ccccc21)NCc1ccco1	0.3	71*	40	0.9	0.6
